In PubChem BioAssay AID720580 (National Center for Advancing Translational Sciences (NCATS), 2013) one finds Potency and activity change, negative = inhibition data, which are given here for 97 molecules.

The campaign covered roughly 330,000 compounds. About 1,500 (0.45%) were called active. Where a call stands in place of a potency, no number is given. Roughly 6% stayed inconclusive and do not appear here. The sample as a whole holds a higher share of actives than the screen did. Unmarked numbers belong to inactive results. Calls follow the shape of the full dose curve; tested in A549 cells.
Potency is read from the fitted curve at half-maximal effect.

The assay in a line: qHTS for Stage-Specific Inhibitors of Vaccinia Orthopoxvirus: Venus Reporter Primary qHTS. Also: nearly all actives have a fitted effect of over 30% in size. As to conditions: Vaccinia virus Venus reporter expression, fluorescence; series mostly up to 36.5 µM. On the technique in general: Quantitative high-throughput screening tests each substance at several concentrations.
With `Cc1[nH]c(=O)c(C(=O)/C=C/c2ccccc2)c2c1CCCC2`, the Potency is 6.31 µM (active).
The same measure, in the same setting: to `Cc1cc(C)n2c(NCc3ccccc3)c(CC(C)C)nc2n1` belongs “inactive”; to `CCC(C(=O)NCc1ccccc1)n1c(Cc2cc(F)cc(F)c2)nc2ccccc21` (configuration not stated), “inactive”.
As to `COC(=O)C1=CN(c2c(C)cc(C)cc2C)C(N)=C(C#N)C1c1cccc(F)c1` (configuration not stated), the Potency entry is “inactive”.
`Cc1noc(C)c1COc1ccc2ccc(=O)oc2c1`: the Potency result is “inactive”.
Still for that read-out and setting: then `O=C(Cc1ccc2c(c1)CCCC2)Nc1ccccc1Cl`, with “inactive”.
The same measure, in the same setting: to `Nc1ncn(C2OC(CO)C(O)C2O)c(=O)n1` (configuration not stated) belongs 10 µM (active); to `CCC(C)CN1C(=O)CSCC1(C)C(=O)NCc1ccccc1` (configuration not stated), “inactive”.
Consider `COc1ccc(Cc2nnc(SCC(=O)c3cccc([N+](=O)[O-])c3)n2C)cc1`, for which the Potency entry was “inactive”.
Take `CN(O)C(=S)c1ccccc1`: the Potency is 11.2 µM (active).
Still for that read-out and setting: to `O=C(c1ccc(C(F)(F)F)cc1)N1CCC(=O)N([C@H](COCc2ccccc2)Cc2ccccc2)CC1` belongs “inactive”; to `CCCc1c(-c2ccccc2F)ncn1Cc1ccccc1OC`, “inactive”; to `CC(=O)OC1C2(CC3N4C(=O)C5(CO)SSC4(CC31O)C(=O)N5C)OC(C)C(C)(C)C2=O` (configuration not stated), 3.16 µM (active).
Regarding `CCCCn1nnnc1C(c1cccc(OC)c1OC)N1CCN(C/C=C/c2ccccc2)CC1` (configuration not stated), the Potency entry was “inactive”.
On the same count and under the same terms, to `Cc1ccc(CCC(=O)Nc2ncc(Cc3cc(Cl)ccc3Cl)s2)o1` belongs 4.47 µM (active).
Same read-out and setting: then `COC(=O)[C@]12CCCCC=C1N(Cc1ccco1)C(=O)[C@H](CC(=O)NCC1CCCCC1)C2`, with “inactive”; and `CCOc1ccc(/C=N/NC(N)=S)cc1`, with 1 µM (active); and `COc1ccc(C(O)C(O)(C(=O)OC(C)C)c2ccc(C)cc2)cc1` (configuration not stated), with “inactive”.
The same measure, in the same setting: to `COc1ccc(/C=C/c2ccnc3ccccc23)cc1OC` belongs “inactive”; to `CC(C)C1C(=O)N(Cc2cn(CCC3OCCO3)nn2)CCS(=O)(=O)N1Cc1ccc(-c2ccccc2C(F)(F)F)cc1` (configuration not stated), “inactive”; to `CC1(C(=O)O)CCCN(C(=O)/C=C/c2ccccc2)C1` (configuration not stated), “inactive”.
On to `COc1ccccc1Cc1c(-c2ccc(Cl)cc2)nc2c3ccccc3ccn12`, for which the Potency entry was “inactive”.
On the same count and under the same terms, to `CC(C)(C)NCC(O)COc1cccc2[nH]c(=O)[nH]c12` (configuration not stated) belongs “inactive”; to `Cc1cnc(NC(=O)CSc2nnc(-c3ccc(Cl)cc3Cl)n2N)s1`, “inactive”.
The same measure, in the same setting: then `OCC(O)C(O)C(O)C(O)C=Nc1ccc(/C=C/c2ccnc3ccccc23)cc1` (configuration not stated), with “inactive”.
With `COc1cccc(OCc2nnc3n2N=C(c2ccccc2)C(CC(=O)O)S3)c1` (configuration not stated), the Potency result was “inactive”.
Same read-out and setting: then `COc1ccc(C(C)(O)c2nc(-c3ccc(C)c(C)c3)cs2)cc1` (configuration not stated), with “inactive”; and `COc1ccc(/C=C2\SC(=S)N(CCC(=O)N3CCOCC3)C2=O)cc1OC`, with “inactive”.
On the same count and under the same terms, then `S=C(NCc1cccnc1)Nc1ccc(Cl)cc1Cl`, with “inactive”; and `CN(Cc1cn(Cc2ccc(C(F)(F)F)cc2)nn1)C1CN(Cc2cn(Cc3ccc(C(F)(F)F)cc3)nn2)S(=O)(=O)C1` (configuration not stated), with “inactive”; and `CCCC[C@@H]1CN=C(N)N1CCc1cc(C(F)(F)F)cc(C(F)(F)F)c1`, with 10 µM (active).
Still for that read-out and setting: to `Cc1csc(NCC(=O)c2c[nH]c3ccccc23)n1` belongs “inactive”; to `CN(Cc1ccccc1F)c1cc2c(c3c1ccn3C)C1CCC2O1` (configuration not stated), “inactive”; to `COc1cc(C#Cc2ccc3cc(CCCO)oc(=O)c3c2)cc(OC)c1`, “inactive”.
As for `Cc1cc2nc(-c3ccc(Cl)cc3)c(Cc3cccc(F)c3)n2c(C)c1Br`, the Potency result is “inactive”.
As for `CCOc1cc(N2CCOCC2)c(OCC)cc1NC(=O)COc1cccc2cccnc12`, the Potency was 12.6 µM (active).
In the case of `c1cncc(CNCCc2c[nH]c3ccccc23)c1`, the Potency result was “inactive”.
The same measure, in the same setting: to `COc1ccc(C(C)(NC(C)=O)c2nc(-c3ccc(S(C)(=O)=O)cc3)cs2)cc1` (configuration not stated) belongs “inactive”.
Same read-out and setting: then `NC(=S)N/N=C/c1coc2cc(Cl)ccc2c1=O`, with “inactive”; and `CCCCn1c(N)c(N(CCOC)C(=O)c2cccc(OCc3ccccc3)c2)c(=O)[nH]c1=O`, with “inactive”.
`COc1ccc(-c2ccc(C(=O)NCCN3CCOCC3)c3occc23)c(C)c1`: the Potency entry is “inactive”.
The same measure, in the same setting: then `Cc1[nH]n(-c2cccc(Cl)c2)c(=O)c1-c1ccc(Cl)cc1`, with 28.2 µM (active).
Consider `COc1cc(C=C(OC(C)=O)c2ccc3c(c2)OCO3)cc(OC)c1OC`, for which the Potency entry was “inactive”.
On the same count and under the same terms, to `O=C1NC(Nc2nc3ccccc3s2)(C(F)(F)F)C(=O)N1C1CCCCC1` (configuration not stated) belongs 10 µM (active); to `O=C(Nc1ccccc1Cl)O/N=C(/c1ccccc1)c1ccccn1`, “inactive”; to `C=CCC[C@H](CCCCC)OC(=O)/C=C/[C@H](O)[C@@H](O)C[C@@H](O)CC=C`, “inactive”.
The same measure, in the same setting: then `CCCCC[C@H](C)N1C[C@@H](COCc2ccccc2)Oc2cc(N3CC[C@@H](N(C)C)C3)ccc2S1(=O)=O`, with “inactive”; and `CCc1oc(-c2ccc(OC)cc2)c(C(=O)OCCCCCO)c1C(C)OCCO` (configuration not stated), with “inactive”; and `Cc1cccc(-n2c(C)cc(/C=N/NC(N)=S)c2C)c1`, with “inactive”.
Still for that read-out and setting: then `Cc1cn(COC/C=C/c2ccccc2)c(=O)[nH]c1=O`, with “inactive”.
With `COc1ccc(OC)c(Cc2cnc3nc(N)nc(N)c3c2C)c1`, the Potency was 1.12 µM (active).
On the same count and under the same terms, to `COc1ccc(S(=O)(=O)NCCc2c[nH]c3ccccc23)cc1OC` belongs “inactive”; to `COc1ccc(C(C)C)cc1-c1ccc2nncn2c1`, “inactive”.
Regarding `C[C@@]12CCC3C(CC[C@@H]4CC(O)CC[C@@]34C)C1CCC2O` (some centres not stated), the Potency result was “inactive”.
On the same count and under the same terms, then `Brc1ccc2ncnc(NCc3cccnc3)c2c1`, with “inactive”.
For the molecule `CCCCCn1nnnc1-c1nc2cc3ccccc3cc2[nH]c1=O`, the Potency result was “inactive”.
Still for that read-out and setting: to `COc1cccc(CNC(=O)[C@@H]2CCCN2C(=O)[C@@H]2CCCN2C(=O)c2ccccc2)c1` belongs “inactive”; to `CCOCCC(=O)Nc1ccc2c(c1)c(=O)n(C)n2-c1ccc2ccccc2c1`, “inactive”.
With `CO[C@H]1O[C@@H]2O[C@@]3(C)CC[C@@H]4[C@@H](C)CC[C@@H]([C@H]1C)[C@@]24OO3`, the Potency entry was “inactive”.
On the same count and under the same terms, then `CC(CCC(=O)O)C1CCC2C3C(O)C[C@@H]4CC(O)CC[C@@]4(C)C3CC[C@@]12C` (some centres not stated), with “inactive”.
Still for that read-out and setting: then `COc1cc2c(cc1OC)CN(CC(=O)Nc1ccc(F)cc1)CC2`, with “inactive”.
Same read-out and setting: to `CCOc1ccc(/C=N\NC(=O)c2c(C)nc3cc(C)ccn23)cc1` belongs “inactive”.
Consider `CC(C)OC(=O)c1ccc(COc2ccc3ccc(=O)oc3c2)o1`, for which the Potency entry is “inactive”.
Regarding `CC(C)C[C@H]1CN([C@@H](Cc2ccccc2)CN2CCC[C@@H]2CN2C(=O)C(=O)NC[C@@H]2Cc2ccc(O)cc2)C(=O)C(=O)N1CCc1ccccc1`, the Potency entry is “inactive”.
Still for that read-out and setting: then `OCCCNc1nccc(-c2cc(Nc3cccc(Cl)c3)ncn2)n1`, with 0.891 µM (active); and `CCOc1ccc(-c2cc(C(=O)N/N=C/c3ccc(O)cc3)c3ccccc3n2)cc1`, with “inactive”.
Turning to `Cc1ccc(NC(=O)Nc2cccc(C(F)(F)F)c2)nc1`, the Potency result is “inactive”.
As to `CCOC(=O)C1C(C)C(C(C)(C)C)N(S(=O)(=O)c2ccc(C)cc2)C1c1ccccc1` (configuration not stated), the Potency result is “inactive”.
Same read-out and setting: then `COc1ccc2c(C(=O)c3ccc(C)cc3)n(CCC(N)=O)[n+]([O-])c2c1`, with “inactive”; and `CC(=O)c1ccc(Nc2nc(C(N)c3ccccc3)cs2)cc1` (configuration not stated), with “inactive”; and `C#CCOCCOCCOCCNc1nc(N2CCN(C(=O)CCCCCCCCCCNC(=O)[C@H]([C@@H](C)CC)n3cc(CCCCN=C(N)N)nn3)CC2)nc(N2CCN(C(=O)CCCCCCCCCCNC(=O)[C@H](CO)n3cc(CCCSC)nn3)CC2)n1`, with 15.8 µM (active).
The same measure, in the same setting: then `CCOC(=O)[C@]12CCC=C1N(Cc1cccc3ccccc13)C(=O)[C@H](CC(=O)NCc1cccc(C(F)(F)F)c1)C2`, with “inactive”.
Still for that read-out and setting: to `O=C1Nc2ccccc2NC(c2ccc3c(c2)OCO3)=C1N(Cc1ccc(F)cc1)C(=O)c1ccco1` belongs “inactive”; to `CC(C)CNc1ncnc2c1cnn2Cc1ccc(Cl)cc1`, “inactive”.
For `S=c1[nH]c(=S)c2n[nH]nc2[nH]1`, the Potency entry was “inactive”.
In the case of `CNC(=O)c1cccc2nc3ccccc3nc12`, the Potency was 6.31 µM (active).
With `CCCCCn1nnnc1C1c2ccccc2C(=O)N1Cc1ccco1` (configuration not stated), the Potency result is “inactive”.
The same measure, in the same setting: to `CCCCNC(=O)C[C@@H]1C[C@@]2(C(=O)OC)CC(C)(C)CC=C2N(Cc2ccco2)C1=O` belongs “inactive”.
On the same count and under the same terms, then `CC(C)C[C@H](NC(=O)Nc1cccc(C(F)(F)F)c1)C(=O)O`, with “inactive”; and `COc1ccc(-c2coc3c(C(=O)NC(C)C)cccc23)c(C)c1`, with “inactive”; and `COC(=O)c1ccc2nc(-c3ccc(C)cc3)c(Cc3ccc(OC)cc3C)n2c1`, with “inactive”.
Same read-out and setting: then `c1ccc(Cc2c(-c3ccco3)nc3c4ccccc4ccn23)cc1`, with “inactive”.
As to `CCOc1ccc(CCN2C(=S)N([C@@H](CC(C)C)CN3CCC[C@@H]3CN3C(=S)NC[C@@H]3Cc3ccc(O)cc3)C[C@@H]2CC(C)C)cc1`, the Potency entry is “inactive”.
`CC1=C(C(=O)Nc2ccccc2)S(=O)(=O)CCO1`: the Potency is 0.794 µM (active).
In the case of `O=C(Nc1ccc(C(=O)N2CCOCC2)cc1)Nc1cccc(C(F)(F)F)c1`, the Potency result is “inactive”.
Same read-out and setting: to `COc1ccc(CN(Cc2ccccc2)C(=O)c2ccc(O)cc2)cc1COc1ccc(NC(C)=O)cc1` belongs “inactive”.
In the case of `Cc1ccc(-c2nc(=N)sn2Cc2ccccc2)cc1`, the Potency result was “inactive”.
Same read-out and setting: then `CN(C)c1ccc(/C=C/c2sc3ccccc3[n+]2C)cc1`, with “inactive”.
In the case of `COC(=O)c1ccc(COc2ccc(/C=N/NC(=O)C(=O)Nc3ccc(OC)cc3)cc2OC)o1`, the activity change, negative = inhibition was 4.27% [at 7.34 µM].
As to `COc1c(Cl)cc(Cl)cc1C(=O)Nc1cccc2cccnc12`, the Potency result was “inactive”.
Consider `CC(C)(C)c1ccc(C(=O)C[n+]2cccc3cc(Cl)ccc32)cc1`, for which the Potency result was “inactive”.
On to `CS(=O)c1ccc(/C=C2\C=Cc3ccccc32)cc1` (configuration not stated), for which the Potency result was “inactive”.
Same read-out and setting: then `COc1ccc(CS(=O)/C(Cl)=C(/Cl)C(=O)Nc2ccc(OC)nc2)cc1` (configuration not stated), with 5.62 µM (active); and `CCC(CC)C(=O)N1CCc2cc(OC)c(OC)cc2C1COc1ccc(F)cc1` (configuration not stated), with “inactive”.
On the same count and under the same terms, then `CCOC(=O)c1ccn(S(=O)(=O)c2ccc(C)cc2)c1-c1ccccc1`, with “inactive”; and `COc1ccc(NS(=O)(=O)c2ccc3oc(SCC(N)=O)nc3c2)cc1`, with 4.47 µM (active).
On to `Cc1cc(/C=C2/SC(=O)N(CC(=O)N3CCCC3)C2=O)ccc1N1CCOCC1`, for which the Potency result is “inactive”.
